The full data set covers some 7,900 targets. This sample favours those with a hit. About 0.6% of all pairs of compound and target were hits.
Compound: CC[C@H](C)[C@@H](C(=O)N[C@@H]([C@@H](C)O)C(=O)N[C@@H](CC(C)C)C(=O)[C@]1(CO1)C)NC(=O)[C@H]([C@@H](C)CC)N(C)C(=O)C [epoxomicin]
Test: log2 fold change, soluble protein after heating vs DMSO (PISA); higher = thermal stabilisation; K562 cells, 10 uM, 30 min; active = over 0.2 and 3.5 SD of the protein, either way, in both replicates (recomputed)
Method in brief: (§1)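 K562 cells at 2×10^6 cells/mL were treated for 30 min with 10 μM compound, and aliquots were heated for 3 min over 48°C-58°C before pooling. Extraction used PBS with 0.5% NP-40 at 4°C, and soluble protein was the supernatant after 21,000xg for 90 min, measured by TMTpro 16plex LC-MS/MS with channel sums equalised. Thermal stability values, relative to control samples and from duplicates, are log2 fold changes.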

UniProt Q01628, sequence (Q01628 whole entry, looked up): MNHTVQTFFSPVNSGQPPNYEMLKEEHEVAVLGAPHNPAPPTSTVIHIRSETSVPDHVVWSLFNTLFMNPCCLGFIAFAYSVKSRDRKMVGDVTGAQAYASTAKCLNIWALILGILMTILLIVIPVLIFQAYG
UniProt P55795, sequence (P55795 whole entry, looked up): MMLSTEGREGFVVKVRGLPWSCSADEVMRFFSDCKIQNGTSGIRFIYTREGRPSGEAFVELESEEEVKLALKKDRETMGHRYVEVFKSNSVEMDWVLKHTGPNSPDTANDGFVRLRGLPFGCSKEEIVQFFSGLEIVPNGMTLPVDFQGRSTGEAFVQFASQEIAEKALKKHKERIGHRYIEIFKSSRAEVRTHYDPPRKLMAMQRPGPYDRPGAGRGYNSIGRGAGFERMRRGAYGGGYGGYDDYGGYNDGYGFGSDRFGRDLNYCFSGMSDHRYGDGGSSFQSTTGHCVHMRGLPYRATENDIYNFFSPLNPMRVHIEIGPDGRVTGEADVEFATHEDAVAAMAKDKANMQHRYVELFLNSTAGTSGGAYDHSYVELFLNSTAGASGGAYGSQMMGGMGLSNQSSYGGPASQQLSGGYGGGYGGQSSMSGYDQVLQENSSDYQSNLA
UniProt O14976, sequence (O14976 whole entry, looked up): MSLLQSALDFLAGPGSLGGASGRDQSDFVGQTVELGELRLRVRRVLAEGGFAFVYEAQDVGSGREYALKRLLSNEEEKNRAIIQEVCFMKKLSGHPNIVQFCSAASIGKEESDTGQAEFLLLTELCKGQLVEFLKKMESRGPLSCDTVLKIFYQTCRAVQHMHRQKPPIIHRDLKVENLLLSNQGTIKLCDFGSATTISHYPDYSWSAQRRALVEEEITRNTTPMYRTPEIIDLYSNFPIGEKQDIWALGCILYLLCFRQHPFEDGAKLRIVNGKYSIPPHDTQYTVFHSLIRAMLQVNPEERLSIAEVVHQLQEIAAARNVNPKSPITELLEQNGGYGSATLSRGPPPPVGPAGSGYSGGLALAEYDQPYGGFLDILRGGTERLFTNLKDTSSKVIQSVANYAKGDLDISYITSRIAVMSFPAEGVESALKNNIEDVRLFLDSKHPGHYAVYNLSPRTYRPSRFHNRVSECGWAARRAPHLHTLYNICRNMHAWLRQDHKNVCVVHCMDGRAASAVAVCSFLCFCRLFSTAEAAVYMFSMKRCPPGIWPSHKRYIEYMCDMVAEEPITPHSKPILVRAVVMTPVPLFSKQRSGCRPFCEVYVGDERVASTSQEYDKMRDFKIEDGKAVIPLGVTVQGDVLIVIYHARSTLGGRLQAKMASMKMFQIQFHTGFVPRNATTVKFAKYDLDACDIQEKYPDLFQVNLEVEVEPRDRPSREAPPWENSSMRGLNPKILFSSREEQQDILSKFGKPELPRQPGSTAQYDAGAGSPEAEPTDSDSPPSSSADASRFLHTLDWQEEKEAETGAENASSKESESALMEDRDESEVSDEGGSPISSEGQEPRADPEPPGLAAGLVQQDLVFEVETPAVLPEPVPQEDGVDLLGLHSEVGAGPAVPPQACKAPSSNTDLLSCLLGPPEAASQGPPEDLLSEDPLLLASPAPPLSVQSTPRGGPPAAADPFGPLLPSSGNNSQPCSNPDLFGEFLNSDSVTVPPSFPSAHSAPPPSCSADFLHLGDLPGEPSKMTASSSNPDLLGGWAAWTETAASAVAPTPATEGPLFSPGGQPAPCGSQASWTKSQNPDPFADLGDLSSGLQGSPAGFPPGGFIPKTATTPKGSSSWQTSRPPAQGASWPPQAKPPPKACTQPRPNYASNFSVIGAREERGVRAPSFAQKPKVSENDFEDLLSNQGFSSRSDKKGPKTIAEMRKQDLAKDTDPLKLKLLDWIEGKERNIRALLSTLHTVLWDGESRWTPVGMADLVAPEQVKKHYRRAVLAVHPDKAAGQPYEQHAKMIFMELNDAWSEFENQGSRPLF
UniProt P23327, sequence (P23327 whole entry, looked up): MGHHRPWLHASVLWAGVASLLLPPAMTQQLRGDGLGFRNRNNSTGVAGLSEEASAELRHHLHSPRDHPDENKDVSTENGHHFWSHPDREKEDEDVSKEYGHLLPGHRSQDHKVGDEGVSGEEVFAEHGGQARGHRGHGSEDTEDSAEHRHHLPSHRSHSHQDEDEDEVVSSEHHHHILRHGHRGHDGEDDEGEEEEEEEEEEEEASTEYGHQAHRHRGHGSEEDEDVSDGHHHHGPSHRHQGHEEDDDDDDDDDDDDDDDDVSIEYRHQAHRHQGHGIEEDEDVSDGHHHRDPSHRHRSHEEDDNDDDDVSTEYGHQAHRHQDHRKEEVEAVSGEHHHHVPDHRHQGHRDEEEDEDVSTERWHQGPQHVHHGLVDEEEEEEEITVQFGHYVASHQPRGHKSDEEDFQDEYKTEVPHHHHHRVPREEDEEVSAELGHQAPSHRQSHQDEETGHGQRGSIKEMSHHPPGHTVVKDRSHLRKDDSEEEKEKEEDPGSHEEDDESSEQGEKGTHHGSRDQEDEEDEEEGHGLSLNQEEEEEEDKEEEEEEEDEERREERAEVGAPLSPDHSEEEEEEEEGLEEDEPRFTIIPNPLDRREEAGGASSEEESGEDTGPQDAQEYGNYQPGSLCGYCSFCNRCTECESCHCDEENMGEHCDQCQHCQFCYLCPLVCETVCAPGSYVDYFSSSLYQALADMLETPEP
UniProt P30711, sequence (P30711 whole entry, looked up): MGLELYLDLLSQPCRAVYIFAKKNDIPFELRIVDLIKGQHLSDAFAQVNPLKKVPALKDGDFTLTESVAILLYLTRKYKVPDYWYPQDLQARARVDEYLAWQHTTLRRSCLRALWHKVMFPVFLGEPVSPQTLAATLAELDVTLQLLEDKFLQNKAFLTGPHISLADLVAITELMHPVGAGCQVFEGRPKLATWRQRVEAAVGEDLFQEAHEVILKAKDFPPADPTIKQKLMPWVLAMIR
UniProt P16278, sequence (P16278 whole entry, looked up): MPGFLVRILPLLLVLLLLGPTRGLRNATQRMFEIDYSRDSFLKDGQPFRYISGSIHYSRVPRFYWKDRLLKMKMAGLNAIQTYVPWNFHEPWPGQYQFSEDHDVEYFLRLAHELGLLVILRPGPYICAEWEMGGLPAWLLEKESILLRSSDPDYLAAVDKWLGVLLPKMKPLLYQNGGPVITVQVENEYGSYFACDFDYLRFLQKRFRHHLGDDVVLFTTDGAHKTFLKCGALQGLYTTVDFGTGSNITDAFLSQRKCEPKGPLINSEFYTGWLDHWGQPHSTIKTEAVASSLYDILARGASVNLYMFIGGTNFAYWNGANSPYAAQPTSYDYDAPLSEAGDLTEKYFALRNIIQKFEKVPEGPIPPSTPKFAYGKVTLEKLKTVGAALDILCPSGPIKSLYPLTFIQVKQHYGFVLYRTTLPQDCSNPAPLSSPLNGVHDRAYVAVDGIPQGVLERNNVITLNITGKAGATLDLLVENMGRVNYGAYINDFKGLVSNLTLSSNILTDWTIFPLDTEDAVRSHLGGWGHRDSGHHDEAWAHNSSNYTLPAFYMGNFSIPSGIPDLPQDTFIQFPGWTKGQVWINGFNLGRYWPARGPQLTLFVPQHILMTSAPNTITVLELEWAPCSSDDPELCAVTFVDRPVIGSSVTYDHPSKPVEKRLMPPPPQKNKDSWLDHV
UniProt O76003, sequence (O76003 whole entry, looked up): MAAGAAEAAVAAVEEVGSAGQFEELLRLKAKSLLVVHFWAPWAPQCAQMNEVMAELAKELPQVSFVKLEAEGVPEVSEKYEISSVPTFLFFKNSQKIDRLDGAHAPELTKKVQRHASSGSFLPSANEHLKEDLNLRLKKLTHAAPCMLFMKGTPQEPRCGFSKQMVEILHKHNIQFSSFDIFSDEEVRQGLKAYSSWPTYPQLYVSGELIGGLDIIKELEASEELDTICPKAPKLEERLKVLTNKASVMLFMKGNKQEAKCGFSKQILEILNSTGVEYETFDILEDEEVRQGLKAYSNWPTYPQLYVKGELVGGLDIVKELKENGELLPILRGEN
UniProt Q9NZC3, sequence (Q9NZC3 whole entry, looked up): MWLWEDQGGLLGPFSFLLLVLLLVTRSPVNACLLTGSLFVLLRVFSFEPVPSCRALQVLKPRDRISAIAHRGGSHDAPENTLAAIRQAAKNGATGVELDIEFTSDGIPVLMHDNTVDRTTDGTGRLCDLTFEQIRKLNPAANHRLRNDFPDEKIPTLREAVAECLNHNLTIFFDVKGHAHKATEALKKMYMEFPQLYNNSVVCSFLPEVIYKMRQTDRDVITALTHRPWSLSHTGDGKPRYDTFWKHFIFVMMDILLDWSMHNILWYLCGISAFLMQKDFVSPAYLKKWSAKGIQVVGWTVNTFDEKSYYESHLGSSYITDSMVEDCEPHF
UniProt P22570, sequence (P22570 whole entry, looked up): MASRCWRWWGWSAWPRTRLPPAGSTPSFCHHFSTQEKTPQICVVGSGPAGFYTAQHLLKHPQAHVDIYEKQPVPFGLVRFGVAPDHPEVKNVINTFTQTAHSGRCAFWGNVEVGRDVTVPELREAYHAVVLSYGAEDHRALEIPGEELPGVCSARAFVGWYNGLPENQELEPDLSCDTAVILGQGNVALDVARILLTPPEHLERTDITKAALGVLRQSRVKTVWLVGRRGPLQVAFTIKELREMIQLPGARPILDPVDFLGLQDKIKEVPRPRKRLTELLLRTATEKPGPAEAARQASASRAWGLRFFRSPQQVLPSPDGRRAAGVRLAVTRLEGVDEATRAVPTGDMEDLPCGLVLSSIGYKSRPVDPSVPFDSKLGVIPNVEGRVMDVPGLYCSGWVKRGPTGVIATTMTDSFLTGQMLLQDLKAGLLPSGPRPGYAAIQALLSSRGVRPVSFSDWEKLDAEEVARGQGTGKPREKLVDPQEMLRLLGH
UniProt Q00403, sequence (Q00403 whole entry, looked up): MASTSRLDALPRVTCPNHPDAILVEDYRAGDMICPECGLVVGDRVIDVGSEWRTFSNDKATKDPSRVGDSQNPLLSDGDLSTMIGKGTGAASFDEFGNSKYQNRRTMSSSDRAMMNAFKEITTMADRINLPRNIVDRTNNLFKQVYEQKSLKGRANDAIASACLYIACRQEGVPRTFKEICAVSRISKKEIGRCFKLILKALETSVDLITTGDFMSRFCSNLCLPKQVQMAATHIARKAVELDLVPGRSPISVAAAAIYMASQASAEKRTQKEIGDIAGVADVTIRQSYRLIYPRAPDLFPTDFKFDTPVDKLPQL

log2 fold change, inactive:
FHOD1 (UniProt Q9Y613) -0.171
GLB1 (UniProt P16278) -0.01
HDGFL2 (UniProt Q7Z4V5) 0.012
FYB1 isoform 3 (UniProt O15117) 0.052
GSTT1 (UniProt P30711) 0.203
HEXA (UniProt P06865) -0.012
GLUL (UniProt P15104) 0.081
HS1BP3 (UniProt Q53T59) 0.056
ICMT (UniProt O60725) -0.029
HNRNPH2 (UniProt P55795) -0.004
GGA2 (UniProt Q9UJY4) -0.033
GBA2 (UniProt Q9HCG7) -0.062
HK2 (UniProt P52789) 0.049
GMEB2 (UniProt Q9UKD1) 0.156
IFRD1 (UniProt O00458) 0.053
GAK (UniProt O14976) -0.046
HDAC7 isoform 5 (UniProt Q8WUI4) 0.016
HNRNPUL1 (UniProt Q9BUJ2) 0.019
HSD17B12 (UniProt Q53GQ0) -0.013
GBF1 (UniProt Q92538) -0.007
HSPA8 (UniProt E9PN89) -0.278
GOLGB1 isoform 2 (UniProt Q14789) -0.185
GLRX3 (UniProt O76003) 0.018
HMGN1 (UniProt P05114) -0.008
FKBP3 (UniProt Q00688) 0.037
GDE1 (UniProt Q9NZC3) -0.046
HRC (UniProt P23327) -0.061
HEXB (UniProt P07686) -0.006
GYS1 (UniProt P13807) -0.034
FDXR isoform 7 (UniProt P22570) 0.059
GTF2B (UniProt Q00403) 0.096
GLYR1 (UniProt Q49A26) -0.074
GPKOW (UniProt Q92917) -0.021
IFITM3 (UniProt Q01628) -0.007
GALC (UniProt P54803) 0.042

Compound: CCn1c(C(=O)N(C2CC2)C2CC2)cc2c3c(ncn3C)c(Nc3cc(C)n(C)n3)nc21
Test: as above
Method in brief: as §1

log2 fold change, inactive:
FHOD1 (UniProt Q9Y613) -0.148
GLB1 (UniProt P16278) 0.038
HDGFL2 (UniProt Q7Z4V5) -0.006
FYB1 isoform 3 (UniProt O15117) -0.057
GSTT1 (UniProt P30711) -0.019
HEXA (UniProt P06865) 0.022
GLUL (UniProt P15104) 0.045
HS1BP3 (UniProt Q53T59) -0.043
ICMT (UniProt O60725) 0.073
HNRNPH2 (UniProt P55795) -0.202
GGA2 (UniProt Q9UJY4) 0.005
GBA2 (UniProt Q9HCG7) -0.075
HK2 (UniProt P52789) -0.127
GMEB2 (UniProt Q9UKD1) -0.059
IFRD1 (UniProt O00458) 0.019
GAK (UniProt O14976) 0.096
HDAC7 isoform 5 (UniProt Q8WUI4) -0.031
HNRNPUL1 (UniProt Q9BUJ2) -0.029
HSD17B12 (UniProt Q53GQ0) -0.036
GBF1 (UniProt Q92538) -0.07
HSPA8 (UniProt E9PN89) -0.127
GOLGB1 isoform 2 (UniProt Q14789) 0.082
GLRX3 (UniProt O76003) 0.027
HMGN1 (UniProt P05114) 0.063
FKBP3 (UniProt Q00688) 0
GDE1 (UniProt Q9NZC3) 0.002
HRC (UniProt P23327) -0.016
HEXB (UniProt P07686) 0.031
GYS1 (UniProt P13807) 0.069
FDXR isoform 7 (UniProt P22570) 0.01
GTF2B (UniProt Q00403) -0.04
GLYR1 (UniProt Q49A26) -0.047
GPKOW (UniProt Q92917) -0.063
IFITM3 (UniProt Q01628) -0.124
GALC (UniProt P54803) 0.012

From the supplement of paper PMC10849652
